In PubChem BioAssay AID1159580 (chemical genetic matrix, 2015):
Screen size: about 5,500 compounds; about 2,000 (36%) were called active. Not shown: some 18% with an inconclusive outcome. Rule as the data show it: active = normalized growth mostly below about 0.91 (no sharp cut-off); inconclusive = no clear call, values can overlap the other calls; inactive = mostly above about 0.92. The list shows a part of the results.

Test: chemical genetic growth profiling, strain panel (AID 1159580);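 also: tested at 20 µM; growth read once vehicle control cultures reached saturation at 30 °C; 1 = growth at the plate median or of vehicle wells; lower values mean less growth of the strain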
Conditions: growth OD

Measured: normalized growth

CC1(C)C(O)CC(O)C2(C)C1CC(O)C1(C)C2CCC2(C)C(c3ccoc3)OC(=O)C3OC321 (stereo not drawn)
inactive: S. cerevisiae deletion strains, locus YAL021C, strain ccr4, active compounds read low 0.989 | S. cerevisiae deletion strains, locus YAL026C, strain drs2, active compounds read low 0.983 | S. cerevisiae deletion strains, locus YAL030W, strain snc1, active compounds read low 0.998 | S. cerevisiae deletion strains, locus YBL061C, strain skt5, active compounds read low 1.01 | S. cerevisiae deletion strains, locus YBR009C, strain hhf1, active compounds read low 0.999 | S. cerevisiae deletion strains, locus YBR021W, strain FUR4, active compounds read low 0.974 | S. cerevisiae deletion strains, locus YBR023C, strain chs3, active compounds read low 0.997 | S. cerevisiae deletion strains, locus YBR171W, strain sec66, active compounds read low 0.988 | S. cerevisiae deletion strains, locus YBR229C, strain ROT2, active compounds read low 1.01 | S. cerevisiae deletion strains, locus YBR231C, strain swc5, active compounds read low 0.999 | S. cerevisiae deletion strains, locus YBR279W, strain paf1, active compounds read low 0.992 | S. cerevisiae deletion strains, locus YCL011C, strain gbp2, active compounds read low 0.976 | S. cerevisiae deletion strains, locus YCL016C, strain dcc1, active compounds read low 0.985 | S. cerevisiae deletion strains, locus YCL029C, strain bik1, active compounds read low 1.01 | S. cerevisiae deletion strains, locus YCL061C, strain MRC1, active compounds read low 1.01 | S. cerevisiae deletion strains, locus YCL069W, strain vba3, active compounds read low 1 | S. cerevisiae deletion strains, locus YCR088W, strain abp1, active compounds read low 0.988 | S. cerevisiae deletion strains, locus YDL005C, strain med2, active compounds read low 0.974 | S. cerevisiae deletion strains, locus YDL035C, strain GPR1, active compounds read low 1.02 | S. cerevisiae deletion strains, locus YDL040C, strain nat1, active compounds read low 0.991 | S. cerevisiae deletion strains, locus YDL074C, strain BRE1, active compounds read low 0.998 | S. cerevisiae deletion strains, locus YDL101C, strain DUN1, active compounds read low 1.02 | S. cerevisiae deletion strains, locus YDL185W, strain tfp1, active compounds read low 1.03 | S. cerevisiae deletion strains, locus YDL192W, strain arf1, active compounds read low 1.02 | S. cerevisiae deletion strains, locus YDR001C, strain nth1, active compounds read low 0.994 | S. cerevisiae deletion strains, locus YDR069C, strain doa4, active compounds read low 0.98 | S. cerevisiae deletion strains, locus YDR101C, strain arx1, active compounds read low 1.01 | S. cerevisiae deletion strains, locus YDR137W, strain rgp1, active compounds read low 0.988 | S. cerevisiae deletion strains, locus YDR150W, strain NUM1, active compounds read low 0.998 | S. cerevisiae deletion strains, locus YDR159W, strain sac3, active compounds read low 1.01 | S. cerevisiae deletion strains, locus YDR162C, strain NBP2, active compounds read low 1.01 | S. cerevisiae deletion strains, locus YDR195W, strain ref2 0.953 | S. cerevisiae deletion strains, locus YDR297W, strain sur2, active compounds read low 0.986 | S. cerevisiae deletion strains, locus YDR318W, strain mcm21, active compounds read low 1.03 | S. cerevisiae deletion strains, locus YDR334W, strain swr1, active compounds read low 0.985 | S. cerevisiae deletion strains, locus YDR335W, strain msn5, active compounds read low 0.987 | S. cerevisiae deletion strains, locus YDR388W, active compounds read low 1.02 | S. cerevisiae deletion strains, locus YDR392W, strain spt3, active compounds read low 1.02 | S. cerevisiae deletion strains, locus YDR502C, strain sam2, active compounds read low 1.02 | S. cerevisiae deletion strains, locus YEL003W, strain gim4, active compounds read low 1.01 | S. cerevisiae deletion strains, locus YEL037C, strain rad23, active compounds read low 0.987 | S. cerevisiae deletion strains, locus YEL061C, strain CIN8 (second series), active compounds read low 0.989 | S. cerevisiae deletion strains, locus YEL061C, strain CIN8, active compounds read low 0.998 | S. cerevisiae deletion strains, locus YER015W, strain faa2, active compounds read low 0.994 | S. cerevisiae deletion strains, locus YER016W, strain bim1, active compounds read low 0.999 | S. cerevisiae deletion strains, locus YER110C, active compounds read low 1.04 | S. cerevisiae deletion strains, locus YER111C, strain swi4, active compounds read low 0.98 | S. cerevisiae deletion strains, locus YER155C, strain BEM2 (second series), active compounds read low 1.01 | S. cerevisiae deletion strains, locus YER155C, strain BEM2, active compounds read low 0.99 | S. cerevisiae deletion strains, locus YER167W, strain BCK2, active compounds read low 1 | S. cerevisiae deletion strains, locus YFR010W, strain ubp6, active compounds read low 1.01 | S. cerevisiae deletion strains, locus YGL078C, strain dbp3, active compounds read low 1.03 | S. cerevisiae deletion strains, locus YGL086W, strain mad1, active compounds read low 1 | S. cerevisiae deletion strains, locus YGL167C, strain pmr1, active compounds read low 0.994 | S. cerevisiae deletion strains, locus YGL173C, strain kem1, active compounds read low 0.985 | S. cerevisiae deletion strains, locus YGL227W, strain vid30, active compounds read low 0.983 | S. cerevisiae deletion strains, locus YGL240W, strain doc1, active compounds read low 1.02 | S. cerevisiae deletion strains, locus YGL248W, strain PDE1, active compounds read low 1.01 | S. cerevisiae deletion strains, locus YGL253W, strain hxk2, active compounds read low 0.962 | S. cerevisiae deletion strains, locus YGR078C, strain PAC10, active compounds read low 1.01 | S. cerevisiae deletion strains, locus YGR135W, strain pre9, active compounds read low 1.03 | S. cerevisiae deletion strains, locus YGR229C, strain SMI1, active compounds read low 1 | S. cerevisiae deletion strains, locus YGR252W, strain gcn5, active compounds read low 1.01 | S. cerevisiae deletion strains, locus YHR013C, strain ard1, active compounds read low 0.959 | S. cerevisiae deletion strains, locus YHR027C, strain rpn1, active compounds read low 1 | S. cerevisiae deletion strains, locus YHR030C, strain SLT2, active compounds read low 1.01 | S. cerevisiae deletion strains, locus YHR079C, strain IRE1 (second series), active compounds read low 1.02 | S. cerevisiae deletion strains, locus YHR094C, strain hxt1, active compounds read low 1.02 | S. cerevisiae deletion strains, locus YHR129C, strain ARP1, active compounds read low 0.999 | S. cerevisiae deletion strains, locus YHR142W, strain chs7, active compounds read low 0.972 | S. cerevisiae deletion strains, locus YHR200W, strain rpn10, active compounds read low 1.01 | S. cerevisiae deletion strains, locus YIL066C, strain RNR3, active compounds read low 1.02 | S. cerevisiae deletion strains, locus YIL073C, strain SPO22, active compounds read low 1.08 | S. cerevisiae deletion strains, locus YIL125W, strain kgd1, active compounds read low 1.01 | S. cerevisiae deletion strains, locus YIR030C, strain dcg1, active compounds read low 1.02 | S. cerevisiae deletion strains, locus YJL092W, strain hpr5, active compounds read low 0.997 | S. cerevisiae deletion strains, locus YJL095W, strain BCK1 (second series), active compounds read low 0.983 | S. cerevisiae deletion strains, locus YJL095W, strain BCK1, active compounds read low 1 | S. cerevisiae deletion strains, locus YJL115W, strain asf1, active compounds read low 1 | S. cerevisiae deletion strains, locus YJL129C, strain trk1, active compounds read low 0.959 | S. cerevisiae deletion strains, locus YJL134W, strain LCB3, active compounds read low 0.996 | S. cerevisiae deletion strains, locus YJL154C, strain vps35, active compounds read low 0.991 | S. cerevisiae deletion strains, locus YJL164C, strain tpk1, active compounds read low 0.989 | S. cerevisiae deletion strains, locus YJL166W, strain qcr8, active compounds read low 0.982 | S. cerevisiae deletion strains, locus YJL168C, strain set2, active compounds read low 1.01 | S. cerevisiae deletion strains, locus YJL187C, strain SWE1 (second series), active compounds read low 1.01 | S. cerevisiae deletion strains, locus YKL009W, strain mrt4, active compounds read low 0.962 | S. cerevisiae deletion strains, locus YKL068W, active compounds read low 1.01 | S. cerevisiae deletion strains, locus YKL085W, strain MDH1 (second series), active compounds read low 1 | S. cerevisiae deletion strains, locus YKL085W, strain MDH1, active compounds read low 1 | S. cerevisiae deletion strains, locus YKL160W, strain elf1, active compounds read low 0.991 | S. cerevisiae deletion strains, locus YKL190W, strain CNB1, active compounds read low 0.996 | S. cerevisiae deletion strains, locus YKR001C, strain vps1, active compounds read low 1.01 | S. cerevisiae deletion strains, locus YKR026C, strain gcn3, active compounds read low 0.989 | S. cerevisiae deletion strains, locus YKR091W, strain srl3, active compounds read low 0.986 | S. cerevisiae deletion strains, locus YLL001W, strain dnm1, active compounds read low 0.989 | S. cerevisiae deletion strains, locus YLL026W, active compounds read low 1 | S. cerevisiae deletion strains, locus YLL041C, strain sdh2, active compounds read low 1 | S. cerevisiae deletion strains, locus YLR027C, strain aat2, active compounds read low 0.999 | S. cerevisiae deletion strains, locus YLR039C, strain RIC1, active compounds read low 1.06 | S. cerevisiae deletion strains, locus YLR058C, strain SHM2, active compounds read low 1.02 | S. cerevisiae deletion strains, locus YLR102C, strain apc9, active compounds read low 1.02 | S. cerevisiae deletion strains, locus YLR221C, strain rsa3, active compounds read low 0.993 | S. cerevisiae deletion strains, locus YLR258W, strain gsy2, active compounds read low 0.994 | S. cerevisiae deletion strains, locus YLR262C, strain YPT6 (second series), active compounds read low 0.994 | S. cerevisiae deletion strains, locus YLR262C, strain YPT6, active compounds read low 1.07 | S. cerevisiae deletion strains, locus YLR268W, strain sec22, active compounds read low 1.01 | S. cerevisiae deletion strains, locus YLR320W, strain mms22, active compounds read low 1 | S. cerevisiae deletion strains, locus YLR330W, strain CHS5, active compounds read low 1.01 | S. cerevisiae deletion strains, locus YLR342W, strain FKS1, active compounds read low 0.999 | S. cerevisiae deletion strains, locus YLR357W, strain rsc2, active compounds read low 0.995 | S. cerevisiae deletion strains, locus YLR370C, strain arc18, active compounds read low 0.981 | S. cerevisiae deletion strains, locus YLR371W, strain rom2, active compounds read low 0.954 | S. cerevisiae deletion strains, locus YLR384C, strain iki3, active compounds read low 0.977 | S. cerevisiae deletion strains, locus YLR418C, strain cdc73, active compounds read low 1.02 | S. cerevisiae deletion strains, locus YML016C, strain PPZ1, active compounds read low 1.01 | S. cerevisiae deletion strains, locus YML032C, strain rad52, active compounds read low 1 | S. cerevisiae deletion strains, locus YML120C, strain ndi1, active compounds read low 0.991 | S. cerevisiae deletion strains, locus YML124C, strain tub3, active compounds read low 1.01 | S. cerevisiae deletion strains, locus YMR058W, strain fet3, active compounds read low 0.998 | S. cerevisiae deletion strains, locus YMR078C, strain ctf18, active compounds read low 1.03 | S. cerevisiae deletion strains, locus YMR125W, strain sto1, active compounds read low 0.98 | S. cerevisiae deletion strains, locus YMR129W, active compounds read low 0.989 | S. cerevisiae deletion strains, locus YMR205C, strain PFK2, active compounds read low 0.999 | S. cerevisiae deletion strains, locus YMR223W, strain ubp8, active compounds read low 1.02 | S. cerevisiae deletion strains, locus YMR231W, strain pep5, active compounds read low 0.987 | S. cerevisiae deletion strains, locus YMR307W, strain GAS1, active compounds read low 1.02 | S. cerevisiae deletion strains, locus YNL067W, strain RPL9B, active compounds read low 1.02 | S. cerevisiae deletion strains, locus YNL071W, strain lat1, active compounds read low 0.998 | S. cerevisiae deletion strains, locus YNL128W, strain TEP1, active compounds read low 1.02 | S. cerevisiae deletion strains, locus YNL153C, strain GIM3, active compounds read low 1.01 | S. cerevisiae deletion strains, locus YNL209W, strain ssb2, active compounds read low 1.01 | S. cerevisiae deletion strains, locus YNL233W, strain BNI4, active compounds read low 0.995 | S. cerevisiae deletion strains, locus YNL248C, strain rpa49, active compounds read low 0.964 | S. cerevisiae deletion strains, locus YNL250W, strain rad50, active compounds read low 1.03 | S. cerevisiae deletion strains, locus YNL271C, strain bni1, active compounds read low 1.03 | S. cerevisiae deletion strains, locus YNL298W, strain CLA4, active compounds read low 1.02 | S. cerevisiae deletion strains, locus YNL307C, strain MCK1, active compounds read low 1.03 | S. cerevisiae deletion strains, locus YNL322C, strain KRE1 (second series), active compounds read low 0.988 | S. cerevisiae deletion strains, locus YNR049C, strain mso1, active compounds read low 0.999 | S. cerevisiae deletion strains, locus YNR052C, strain pop2, active compounds read low 1 | S. cerevisiae deletion strains, locus YOL006C, strain TOP1, active compounds read low 1.13 | S. cerevisiae deletion strains, locus YOL012C, strain htz1 0.879 | S. cerevisiae deletion strains, locus YOL147C, strain pex11, active compounds read low 1.01 | S. cerevisiae deletion strains, locus YOR001W, strain rrp6, active compounds read low 1 | S. cerevisiae deletion strains, locus YOR061W, strain CKA2, active compounds read low 1.02 | S. cerevisiae deletion strains, locus YOR069W, strain VPS5, active compounds read low 1 | S. cerevisiae deletion strains, locus YOR070C, strain gyp1, active compounds read low 1 | S. cerevisiae deletion strains, locus YOR080W, strain dia2, active compounds read low 0.983 | S. cerevisiae deletion strains, locus YOR083W, strain WHI5, active compounds read low 0.994 | S. cerevisiae deletion strains, locus YOR106W, strain vam3, active compounds read low 0.996 | S. cerevisiae deletion strains, locus YOR136W, strain idh2, active compounds read low 1.03 | S. cerevisiae deletion strains, locus YOR144C, strain elg1, active compounds read low 1.02 | S. cerevisiae deletion strains, locus YOR184W, strain ser1, active compounds read low 1.03 | S. cerevisiae deletion strains, locus YOR265W, strain rbl2, active compounds read low 1 | S. cerevisiae deletion strains, locus YOR270C, strain vph1, active compounds read low 0.914 | S. cerevisiae deletion strains, locus YOR290C, strain snf2, active compounds read low 0.967 | S. cerevisiae deletion strains, locus YOR316C, strain cot1, active compounds read low 1.02 | S. cerevisiae deletion strains, locus YPL051W, strain arl3, active compounds read low 1 | S. cerevisiae deletion strains, locus YPL078C, strain atp4, active compounds read low 0.986 | S. cerevisiae deletion strains, locus YPL106C, strain sse1, active compounds read low 0.988 | S. cerevisiae deletion strains, locus YPL240C, strain hsp82, active compounds read low 0.983 | S. cerevisiae deletion strains, locus YPR119W, strain clb2, active compounds read low 1.01 | S. cerevisiae deletion strains, locus YPR141C, strain kar3, active compounds read low 1.03 | S. cerevisiae deletion strains, locus YPR163C, strain tif3, active compounds read low 1.03 | S. cerevisiae deletion strains, locus YPR167C, strain met16, active compounds read low 1.02 | S. cerevisiae deletion strains, strain wtn01, active compounds read low 1.02 | S. cerevisiae strains, strain wild type, active compounds read low 1.02
